Laboratory results taken from PubChem BioAssay (Tox21).
Values joined by “and” are separate entries in the source; they are usually repeats but may differ in a detail not shown here. Equal values may be shown once. Values without a mark were called inactive. Active and inactive are the calls of the source. The call rests on the fitted dose curve.

assay: qHTS assay to identify small molecule agonists of the estrogen related receptor (ERR) signaling pathway from Tox21 library (AID 1224849); conditions: ERR reporter cell line, ONE-Glo luciferase, 18 h; at 42.5 µM (top of the series); further: nearly all actives have a fitted effect of over 15% in size
Description: National Center for Advancing Translational Sciences [NCATS]
NIH Chemical Genomics Center [NCGC]
U.S. Environmental Protection Agency [EPA]
National Institutes of Environmental Health Sciences [NIEHS]
National Toxicology Program [NTP]
Estrogen related receptors (ERRs), the first orphan nuclear receptors discovered, play an important role in the control of cellular energy metabolism. ERRs are required for high-energy production in response to the environmental challenges. ERR-alpha was also identified as an adverse marker for breast cancer progression; ERR-alpha-positive tumors have a poor prognosis. To screen and to identify environmental compounds that perturb the ERR signaling pathways could provide valuable information for potential therapeutic or preventive measures in the treatment of metabolic disease. For identifying ERR agonists, ERR cell line (provided by NTP) has been used to screen Tox21 10K library.
The ERR cells were dispensed at 2,000 cells/5 ul/well in 1536-well white plates using a Multidrop dispenser. After the assay plates were incubated at a 37 C/5% CO2 incubator for 6 hours, 23 nL of compounds dissolved in DMSO, positive and negative controls or DMSO only was transferred to the assay plate by a pin tool. The plates were incubated at 37 C for 18 hours. 4 ul/well of One-Glo reagent was added into the assay plates using a Flying Reagent Dispenser. After 30-minute incubation at room temperature, the luminescence intensity in the plates was measured using a ViewLux plate reader.
On the % scale 0 is the no-effect control and ±100 the full control effect.

Row | Compound | activity change, positive = activation [%]
1 | C[C@]12C/C(=C/O)C(=O)C[C@@H]1CC[C@@H]1[C@@H]2CC[C@@]2(C)[C@H]1CC[C@]2(C)O | -37.2

same assay, conditions: ERR reporter cell line, ONE-Glo luciferase, 18 h; at 92.4 µM (top of the series)

Row | Compound | activity change, positive = activation [%]
2 | C[C@]12C/C(=C/O)C(=O)C[C@@H]1CC[C@@H]1[C@@H]2CC[C@@]2(C)[C@H]1CC[C@]2(C)O | -61.4

same assay, conditions: ERR reporter cell line, ONE-Glo luciferase, 18 h; at 92.4 µM (top of the series) unless noted

Row | Compound | activity change, positive = activation
3 | Oc1cc(Cl)c(Cl)c(Cl)c1Cl | -60.7%
4 | CCCCON=O | -4.4%
5 | Nc1cc(Cl)ccc1Cl | -0.0267%
6 | CCCCCON=O | -5.1%
7 | Clc1ccc(C(c2ccc(Cl)cc2)C(Cl)Cl)cc1 | -36.3% and -43.8%
8 | COc1nc(C)nc(NC(=O)NS(=O)(=O)c2ccccc2Cl)n1 | 7.61%
9 | O=C1C2(Cl)C3(Cl)C4(Cl)C(Cl)(Cl)C5(Cl)C3(Cl)C1(Cl)C5(Cl)C24Cl (stereo not given) | -74.4% and -66.3%
10 | CCN1CCC2(CC1)COc1cc3c(cc12)N(C(=O)c1ccc(-c2ccc(-c4nnc(C)o4)cc2C)cc1)CC3 | -74.2%
11 | ClC1=C(Cl)[C@]2(Cl)[C@@H]3[C@H]4C[C@H]([C@@H]5O[C@H]45)[C@@H]3[C@@]1(Cl)C2(Cl)Cl | -25%
12 | O=C(CCCCl)c1ccc(F)cc1 | 7.87% [at 42.5 µM]
13 | C#CC1(O)CCCCC1 | 1.06%
14 | C[C@H]1[C@H](c2ccc(Cl)cc2)SC(=O)N1C(=O)NC1CCCCC1 | -41.4%
15 | CCCCN(CCCC)C(=S)S | -4.56%
16 | C[C@@H]1CC2=CC(=O)CC[C@@H]2[C@H]2CC[C@@]3(C)[C@@H](CC[C@]3(C)O)[C@@H]21 | -28.8% [at 42.5 µM]
17 | O=NN(CCO)CCO | 1.69%
18 | ClC1(Cl)C2(Cl)C3(Cl)C4(Cl)C(Cl)(Cl)C5(Cl)C3(Cl)C1(Cl)C5(Cl)C24Cl (stereo not given) | 2.52%
19 | N#CC(C#N)=NNc1cccc(Cl)c1 | -57.7%
20 | Clc1ccc(C2(Cn3cncn3)OCCO2)c(Cl)c1 | -6.38%
21 | CCCCCCCCCCCCCCn1cc[n+](C)c1 | -74.5% and -73.1% and -26.1%

Row | Compound | activity change, positive = activation
22 | CCC[CH2][Sn]([CH2]CCC)([CH2]CCC)[CH2]CCC | -63.4%
23 | CCC1COC(Cn2cncn2)(c2ccc(Cl)cc2Cl)O1 (stereo not given) | -57.5%
24 | C#CCC1=C(C)C(OC(=O)C2C(C=C(C)C)C2(C)C)CC1=O (stereo not given) | -46%
25 | Cc1ccn2nc(S(=O)(=O)Nc3c(F)cccc3F)nc2n1 | 1.87%
26 | CCCCCCC[CH2][Sn]([Cl])([Cl])[CH2]CCCCCCC | -59.9%
27 | CC1(C)C(C=C(Cl)Cl)C1C(=O)OC(C#N)c1ccc(F)c(Oc2ccccc2)c1 (stereo not given) | -26.4%
28 | CCC[CH2][Sn]([CH2]CCC)([CH2]CCC)[O][Sn]([CH2]CCC)([CH2]CCC)[CH2]CCC | -60.2% [at 8.39 µM]
29 | N#Cc1c2ccccc2cc2ccccc12 | 3.94%
30 | O=c1[nH]c2cc(Cl)ccc2n1C1CCNCC1 | 0.0547% [at 42.5 µM]
31 | CC(C)=CC1C(C(=O)OC(C#N)c2cccc(Oc3ccccc3)c2)C1(C)C (stereo not given) | -9.74%
32 | C=CC(=O)[O][Sn]([CH2]CCC)([CH2]CCC)[CH2]CCC | -66.8%
33 | c1ccc(Nc2ccc(Nc3ccccc3)cc2)cc1 | -22.9%
34 | COP(=S)(OC)Oc1ccc([N+](=O)[O-])c(C)c1 | -19.2%
35 | Oc1ccc([C@H]2CNCc3c2ccc(O)c3O)cc1O | -4.81% [at 42.5 µM]
36 | Cc1cc(C2CC2)nc(Nc2ccccc2)n1 | 13.7% (active)
37 | COC(=O)N(OC)c1ccccc1COc1ccn(-c2ccc(Cl)cc2)n1 | -52.1%
38 | Nc1ccccc1-c1ccccc1 | -40.4%
39 | CC(=O)[O][Sn]([c]1ccccc1)([c]1ccccc1)[c]1ccccc1 | -74%
40 | COc1cnc(OC)n2nc(NS(=O)(=O)c3c(OCC(F)F)cccc3C(F)(F)F)nc12 | 0.129%
